Screen size: about 48,000 compounds; about 13,000 (27%) showed an effect of 50% or more. The list shows a part of the results.
What follows are compounds tested on Wolbachia pipientis (assay: Anti-Wolbachia Cell-Based Screen). Details: 5 µM.
Format: functional
Design: scale not given: in the data most compounds retested in dose-response had high values
With `CC(=O)N1CC(c2ncn(C(C)C)n2)c2cc(C(=O)NC(C)C)ccc21` (stereo not drawn) the “Percent Effect” value was -2.765%. With `CC(Cn1ccnc1)NS(=O)(=O)Cc1ccc(F)cc1` (stereo not drawn) the “Percent Effect” value was -3.68%. `COCCN(Cc1cccs1)C(=O)C1CCCN(C(N)=O)C1` (stereo not drawn) was tested, and the “Percent Effect” value was 11.05%. For `CCCS(=O)(=O)N1CCC2(CC(=O)N(c3cnn(C)c3)C2)C1` (stereo not drawn), the “Percent Effect” value was 9.344%. For `O=C(CNc1ccc(F)cc1OCC(F)(F)F)NCc1ccco1`, the “Percent Effect” value was -21.13%. `CCCOc1ccc(Cl)cc1CNc1ncnc2oc(C)nc12` was tested, and the “Percent Effect” value was -1.031%. For `Cc1ccc(N2C[C@H](C(=O)NCC3CC3)[C@@H]3CCO[C@@H]3C2)nn1.O=C(O)C(F)(F)F`, the “Percent Effect” value was 0.6774%. For `Cc1ccc(CCCC(=O)N(C)CCN2CCOCC2)cc1`, the “Percent Effect” value was -4.729%. With `Cc1ccsc1CN1C[C@@H]2COC[C@]2(COCC(=O)N(C)C)C1.O=C(O)C(F)(F)F` the “Percent Effect” value was 107.4%. With `COc1ccc(CC2CCCN2CCCC#N)cc1` (stereo not drawn) the “Percent Effect” value was 3.146%. `CC(C)n1nc(Cn2cccn2)c2c1CN(C1CCOC1)C2.O=C(O)C(F)(F)F` (stereo not drawn) was tested, and the “Percent Effect” value was -7.587%. For `O=C(NCC(F)(F)F)C1CSCN1S(=O)(=O)c1ccc(F)cc1` (stereo not drawn), the “Percent Effect” value was 3.931%. With `CCCc1nc(CN2CCOC(Cn3cncn3)C2)cs1` (stereo not drawn) the “Percent Effect” value was 112.9%. For `CCc1nsc(N2CCCN(C(=O)c3ccsc3)CC2)n1`, the “Percent Effect” value was 9.27%. `Cn1cc(CN2CCc3c(COCC4CC4)cncc3C2)cn1.O=C(O)C(F)(F)F.O=C(O)C(F)(F)F` was tested, and the “Percent Effect” value was 4.622%. With `COc1ccccc1CC(=O)N1CC[C@H](O)[C@]2(CCCO2)C1` the “Percent Effect” value was 123.7%. In the case of `CS(=O)(=O)N1CCC(C(=O)NC(Cc2ccsc2)c2nccs2)CC1` (stereo not drawn), the “Percent Effect” value was -7.112%. For `N#Cc1ccc(C(=O)NCCCNc2ccc(C(F)(F)F)cn2)cc1`, the “Percent Effect” value was -7.343%. `COC(=O)NCC(=O)NCC(C)(C)c1cccc(Br)c1` was tested, and the “Percent Effect” value was -15.07%. `CN(Cc1cc(C(C)(C)C)n[nH]1)C(=O)c1ccc2nccn2c1` was tested, and the “Percent Effect” value was 54.27%. For `O=C(NC1CCc2c(ccc(=O)n2CC2CC2)C1)c1ccsc1` (stereo not drawn), the “Percent Effect” value was 1.111%. With `Cn1cc(CN2C[C@@H]3COC[C@]3(CNC(=O)c3ccco3)C2)cn1.O=C(O)C(F)(F)F` the “Percent Effect” value was -7.864%. With `Cc1ccc(N2CCCC(N(C)Cc3cc(C)on3)C2)nn1` (stereo not drawn) the “Percent Effect” value was -10.05%. For `O=C(c1cc(CC2(NC3CCCCC3)COC2)no1)N1CCCCC1`, the “Percent Effect” value was 6.649%. In the case of `CNC(=O)Cc1noc(Cc2cccc(Cl)c2)n1`, the “Percent Effect” value was 10.38%. In the case of `CC(C)CNC(=O)c1cc2c(s1)CCN2S(C)(=O)=O`, the “Percent Effect” value was 101.5%. With `CC(C)CCN1CCc2[nH]nc(C(=O)N3CC=CC3)c2C1.O=C(O)C(F)(F)F.O=C(O)C(F)(F)F` the “Percent Effect” value was -3.7%. With `CC(C)Cn1cncc1CNC(=O)c1cccc(Cn2cccn2)c1` the “Percent Effect” value was 0.1096%. For `O=C(c1ccncc1)N1CCCC(c2cc(C(F)F)n3ncnc3n2)C1` (stereo not drawn), the “Percent Effect” value was 88.08%. In the case of `Cn1ncc(NCc2cc(F)cc(F)c2)c(Cl)c1=O`, the “Percent Effect” value was -8.673%. For `COCCCN1C(=O)CC[C@H]2CN(c3ccnc4ccccc34)CC[C@H]21`, the “Percent Effect” value was -6.412%. `CCOC(=O)NCc1nn(CCN2CCCC2)c(=O)c2ccccc12` was tested, and the “Percent Effect” value was 108%. `CN(C)Cc1ccc(NC(=O)c2nccn3ccnc23)cc1` was tested, and the “Percent Effect” value was 4.692%. With `CNC(=O)[C@@H]1[C@@H](c2ccccc2)CN2CCN(Cc3cccs3)C[C@H]12` the “Percent Effect” value was 88.53%. With `COc1ccccc1C1CCN(c2ccc3cc[nH]c3n2)CC1` the “Percent Effect” value was 26.71%. For `O=C(N[C@@H]1CN(Cc2ccc(F)cc2)C[C@H]1O)c1cscn1`, the “Percent Effect” value was 113.4%. With `CNC(=O)[C@@]12CCCN(c3ncccn3)[C@@H]1CN(c1ncc(C)cn1)C2` the “Percent Effect” value was -6.772%. In the case of `CNc1oc(-c2cc(S(=O)(=O)N3CCCCCC3)c(C)o2)nc1C#N`, the “Percent Effect” value was 9.909%. In the case of `CCOCC(O)CN1CCN(C(=O)c2ccsc2)CC1` (stereo not drawn), the “Percent Effect” value was -6.282%. `Cc1ccc(S(=O)(=O)NCCNc2cc(-n3cccc3)ncn2)c(C)c1` was tested, and the “Percent Effect” value was 19.5%. In the case of `COc1ccc(C(=O)N2C[C@@H](O)[C@H](NCc3cnc(C)cn3)C2)cc1`, the “Percent Effect” value was 111.7%. With `CCn1c(C)nnc1CN(C)C1CCN(Cc2nnc(C3CC3)o2)C1` (stereo not drawn) the “Percent Effect” value was 99.37%. With `CCN(C(C)=O)c1nc(CN2CCN(c3nccs3)CC2)cs1` the “Percent Effect” value was -119%. In the case of `NC(=O)C1CN(Cc2c(O)ccc3oc4c(c23)CCCC4)CCO1` (stereo not drawn), the “Percent Effect” value was -16.77%. `Cc1cc(CN2CCC(N(C)Cc3nnc(C4CC4)n3C)C2)on1` (stereo not drawn) was tested, and the “Percent Effect” value was 124.1%. In the case of `CC(C)c1nn(C)c(N(C)C)c1CNCc1cscn1.Cl`, the “Percent Effect” value was -8.215%. For `CCCn1cnnc1CN(C)C(=O)C1CCC(=O)N(C2CCCC2)C1` (stereo not drawn), the “Percent Effect” value was -9.656%. For `CCN1C[C@H]2C3(CCN(C(=O)NC(C)C)CC3)CC[C@@]2(C(=O)NC)C1.O=C(O)C(F)(F)F`, the “Percent Effect” value was -18.02%. For `Cc1cc(C)n(CC2CCCCN2C(=O)c2ccc(C(N)=O)cc2)n1` (stereo not drawn), the “Percent Effect” value was 111.1%. In the case of `COCC(=O)N1CCc2ccc(=O)n(Cc3csc(C)n3)c2CC1.O=C(O)C(F)(F)F`, the “Percent Effect” value was -6.118%. With `COCc1cnc2n1CCN(C(=O)c1cn(C)c3ccccc13)C2C` (stereo not drawn) the “Percent Effect” value was 101.2%. With `Cc1ccc(C(=O)N2Cc3c(CN4CCCCC4)nn(C)c3C2)cc1C.O=C(O)C(F)(F)F` the “Percent Effect” value was -1.924%. In the case of `Cn1ccc(C(=O)NC2CCC23CCN(Cc2nccs2)CC3)c1` (stereo not drawn), the “Percent Effect” value was 125.2%. In the case of `Cc1cc2n(n1)CC(CNCc1cnn(C)c1)CN2` (stereo not drawn), the “Percent Effect” value was -3.792%. For `O=S(=O)(NCCc1nnc2ccccn12)c1cccnc1`, the “Percent Effect” value was -2.198%. With `Cc1cc(NCc2csc(-c3ccco3)n2)ccc1C(N)=O` the “Percent Effect” value was -17.43%. With `CC1CCCN(c2ccc(C(N)=O)cc2NC(=O)CC2=CCNCC2)C1` (stereo not drawn) the “Percent Effect” value was 16.61%. `CN1CCN(C2CCN(C(=O)CCC3CCCC3)CC2)CC1.O=C(O)C(=O)O` was tested, and the “Percent Effect” value was 6.776%. In the case of `CCCNC(=O)CN1CCCC1c1nc(Cc2ccc(F)cc2)no1` (stereo not drawn), the “Percent Effect” value was -9.393%. In the case of `N#Cc1ccnc(N2CCN(C(=O)c3ccc4c(c3)CCO4)CC2)c1`, the “Percent Effect” value was 2.896%. For `Cc1cnc(C(=O)N2CCN(C(=O)CC(C)C)[C@@H]3CS(=O)(=O)C[C@@H]32)cn1`, the “Percent Effect” value was -11.52%. In the case of `COc1ccccc1CN1CC(O)CN(C(=O)OCC(C)C)CC1=O` (stereo not drawn), the “Percent Effect” value was 126.7%. For `CCN1CCC2(CC1)CC(NC(=O)NC)c1cc(C)ccc12.O=C(O)C(F)(F)F` (stereo not drawn), the “Percent Effect” value was -18.25%. `c1ccc(N2CCN(Cc3cnc(C4CCCCO4)nc3)CC2)nc1` (stereo not drawn) was tested, and the “Percent Effect” value was 112.3%. For `O=C(CCCOc1ccc(F)cc1F)N1CCCC(n2cccn2)C1` (stereo not drawn), the “Percent Effect” value was 132.9%. For `COc1ccccc1CN(Cc1nc(CC(C)C)no1)C1CC1`, the “Percent Effect” value was 68.8%. With `CCc1nccc(CN2CCC(CNC(=O)c3occc3C)C2)n1` (stereo not drawn) the “Percent Effect” value was -2.673%. In the case of `CC(C(=O)Nc1ncccn1)N1CCCN(c2nccs2)CC1` (stereo not drawn), the “Percent Effect” value was -8.894%. With `CNC(=O)NC(=O)C(C)N1CCN(C2CCCC2)CC1` (stereo not drawn) the “Percent Effect” value was -18%. With `CN(C(=O)CN1CCCC1=O)C1CCCN(C2Cc3ccccc3C2)C1` (stereo not drawn) the “Percent Effect” value was -3.019%. With `CO[C@H]1CCN(c2nnc(C)s2)C[C@@H]1Cc1ccccc1.O=C(O)C(F)(F)F` the “Percent Effect” value was 94.02%. With `CSCc1noc(C2CCC(=O)N(CCCN3CCCC3=O)C2)n1` (stereo not drawn) the “Percent Effect” value was -15.49%. In the case of `CNC(=O)C(C)NC(=O)c1cc(COc2ccc(OC)cc2Cl)[nH]n1` (stereo not drawn), the “Percent Effect” value was -6.822%. In the case of `CN(C)C(=O)NC[C@@H]1OC[C@H]2CN(Cc3cccc(F)c3)CC[C@H]21.O=C(O)C(F)(F)F`, the “Percent Effect” value was -1.144%. For `COCCn1c2c(ccc1=O)CCN(C(=O)CC1CC1)CC2`, the “Percent Effect” value was 117%. `CCN1CCn2c(C)cnc2C12CCN(C(=O)c1cscn1)CC2.O=C(O)C(F)(F)F.O=C(O)C(F)(F)F` was tested, and the “Percent Effect” value was 113.9%. `CC(Cc1ccco1)NS(=O)(=O)N1CCCCC1` (stereo not drawn) was tested, and the “Percent Effect” value was -4.951%. `CN1C[C@@H](NC(=O)CC(C)(C)C)C[C@H]1c1nc(-c2cnccn2)no1` was tested, and the “Percent Effect” value was -6.894%. With `Clc1cccc(-c2noc(CCN3CCN(c4ccncc4)CC3)n2)c1` the “Percent Effect” value was 4.288%. `O=C(c1cc2c([nH]c1=O)CCC2)N1CCCC1c1ccccc1` (stereo not drawn) was tested, and the “Percent Effect” value was -12.47%. `O=C(NCc1nc(-c2ncccn2)no1)c1ccc(C2CCCO2)s1` (stereo not drawn) was tested, and the “Percent Effect” value was 1.896%. In the case of `CCOCC(=O)N1CCC(C(O)c2ccc(F)cc2)CC1` (stereo not drawn), the “Percent Effect” value was -2.843%. For `Cc1noc([C@@]23CCO[C@@H]2CCN(C(=O)c2ccsc2)C3)n1`, the “Percent Effect” value was 10.18%. In the case of `Cc1noc(C)c1CNC(=O)Nc1ccc(N2CCOC2=O)cc1`, the “Percent Effect” value was 99.13%. `COc1ccc([C@@H]2NC(=O)N[C@H]3OCCC[C@H]32)cc1` was tested, and the “Percent Effect” value was 92.15%. In the case of `CC(C)n1nc(CN2CCOCC2)c2c1CN(Cc1ccsc1)C2.O=C(O)C(F)(F)F.O=C(O)C(F)(F)F`, the “Percent Effect” value was -3.193%. With `Fc1ccc(OCCCN2CCOC(Cn3cncn3)C2)cc1` (stereo not drawn) the “Percent Effect” value was 3.822%. In the case of `Cc1nnsc1CN(C)Cc1ccc(C(=O)Nc2sccc2C#N)cc1`, the “Percent Effect” value was -8.441%. With `CCc1nc(COc2ccc(OCc3cnn(C)c3)cc2)no1` the “Percent Effect” value was -33.42%. With `O=C(NCc1ccccn1)c1nnn(-c2ccc(Br)cc2)n1` the “Percent Effect” value was 7.96%. With `COCC1CN(C(=O)CS(C)(=O)=O)Cc2ncn(CC3CC3)c21` (stereo not drawn) the “Percent Effect” value was 98.19%. For `CN1N=C(C(=O)N2CCCC(CCc3c(F)cccc3F)C2)CCC1=O` (stereo not drawn), the “Percent Effect” value was 7.677%. For `O=C(N1CCOCC1)N1C[C@@H]2OCCN(C(=O)c3ccco3)[C@@H]2C1`, the “Percent Effect” value was -0.4256%. `CCCc1nc(CN2CCN(Cc3noc(CCC)n3)CC2)no1` was tested, and the “Percent Effect” value was 0.9498%. With `CCc1ncc2c(n1)CN(CC(=O)Nc1ccc(Cl)cn1)CC2` the “Percent Effect” value was -11.22%. For `CCCOC1CCCN(C(=O)Cn2cccc(C(F)(F)F)c2=O)C1` (stereo not drawn), the “Percent Effect” value was -4.197%. With `CSC1(CNC(=O)NCc2sccc2C)CCOCC1` the “Percent Effect” value was -11.79%. `Cc1cc(CC(=O)NCc2ccnc(OCC(F)(F)F)c2)no1` was tested, and the “Percent Effect” value was -12.47%. In the case of `COc1c(C2CCCN2C(=O)c2cnc(C)cn2)c(C)nn1C` (stereo not drawn), the “Percent Effect” value was 86.16%. In the case of `COc1cccc(-n2cc(-c3ccnc(N[C@H](CO)C(C)C)n3)cn2)c1`, the “Percent Effect” value was 4.852%. In the case of `O=C(c1ccccn1)N1CCC(S(=O)(=O)c2ccccc2)C1` (stereo not drawn), the “Percent Effect” value was 101.3%. With `O=c1[nH]c2c(c(=O)n1C1CCCCC1)CCC2NCCc1ccccc1` (stereo not drawn) the “Percent Effect” value was 24.49%. For `O=S(=O)(NC1CCC2(CC1)OCCO2)c1ccccc1Br`, the “Percent Effect” value was -6.742%.

Reference: ChEMBL document CHEMBL3988442, “University of Dundee, Small-Polar-MMV Screening Library” (2021)
